For 33 molecules, Potency results are on record in PubChem BioAssay (NCATS).

Inconclusive results are not listed. The source made the active and inactive calls. The call rests on the fitted dose curve; in most records, active means well fitted curve in the direction sought with a large enough effect; inconclusive means small, poorly fitted or top-dose-only effect, or another doubt; inactive means no such curve, though single readings can be large; an effect the other way counts as inactive or inconclusive.

Assay [1] deals with Metallo-beta-lactamase type 2 (Klebsiella pneumoniae) (UniProt C7C422). Kind of assay: qHTS to identify inhibitors of the New Delhi Metallo-beta-lactamase (NDM): assay validation screen against the NCATS LOPAC Collection (AID 1794843). Further: potency means the concentration at half of the fitted maximal effect. In short, it runs like this:
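Absorbance at 485 nm from nitrocefin turnover (50 uM solution added), read at plateau, gives the read-out. Compounds in DMSO were incubated first with 2 nM final NDM-1 in pH 7.0 HEPES buffer containing 1 uM ZnSO4 and 0.01% Tween20.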

Assay [2] concerns the target Glutathione peroxidase 1 (Homo sapiens) (UniProt P07203). Nature of the assay: Primary qHTS Assay for Inhibitors of Recombinant Selenoprotein Glutathione Peroxidase 1 (GPX1) (AID 1845191). Further: nearly all actives have a fitted effect of over 65% in size. The procedure, abridged: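 GPX1 10 nM, GR 100 nM, GSH 1 mM, NADPH 0.5 mM, CHP 0.5 mM (final). 30-min cpd preincubation, RT. Ex340/Em450 read t=0, t=15 min.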
For assay [3], the target named is Phospholipid hydroperoxide glutathione peroxidase GPX4 (Homo sapiens) (UniProt P36969). Kind of assay: Primary qHTS Assay for Inhibitors of Recombinant Selenoprotein Glutathione Peroxidase 4 (GPX4) (AID 1845192). Further: nearly all actives have a fitted effect of over 65% in size. The procedure, abridged:
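qHTS, GR-coupled: GPX4 200 nM + cpd 30 min RT → GSH 1 mM, NADPH 0.5 mM, GR 100 nM → CHP 0.5 mM start; fluor 340/450 at t0 and t15 min; no-enzyme wells as control.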

Chain of Glutathione peroxidase 1 (Homo sapiens) (P07203 whole entry, looked up): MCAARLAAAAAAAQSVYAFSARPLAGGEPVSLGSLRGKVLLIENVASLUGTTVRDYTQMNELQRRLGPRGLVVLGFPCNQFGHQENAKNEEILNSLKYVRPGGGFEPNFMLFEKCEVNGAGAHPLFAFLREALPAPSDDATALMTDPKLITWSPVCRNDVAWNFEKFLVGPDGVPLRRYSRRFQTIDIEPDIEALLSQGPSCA
Chain of Metallo-beta-lactamase type 2 (Klebsiella pneumoniae) (C7C422 whole entry, looked up): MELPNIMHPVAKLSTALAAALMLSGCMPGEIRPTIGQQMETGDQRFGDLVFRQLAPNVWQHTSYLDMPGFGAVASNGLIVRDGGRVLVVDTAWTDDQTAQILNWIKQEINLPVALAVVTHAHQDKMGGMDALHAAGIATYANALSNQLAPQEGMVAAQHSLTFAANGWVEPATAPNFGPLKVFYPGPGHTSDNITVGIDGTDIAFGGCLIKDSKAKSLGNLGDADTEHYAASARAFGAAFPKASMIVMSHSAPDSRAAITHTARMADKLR
Chain of Phospholipid hydroperoxide glutathione peroxidase GPX4 (Homo sapiens) (P36969 whole entry, looked up): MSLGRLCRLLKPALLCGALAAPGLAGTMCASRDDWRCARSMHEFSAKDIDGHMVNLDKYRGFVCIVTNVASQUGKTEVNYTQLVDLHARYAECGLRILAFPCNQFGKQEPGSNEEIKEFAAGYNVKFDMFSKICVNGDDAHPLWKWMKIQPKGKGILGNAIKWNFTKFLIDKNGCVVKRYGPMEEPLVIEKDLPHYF

As to `Cc1o[nH]c(=O)c1CC(N)C(=O)O` (centres undefined), the Potency entry in assay [1], in assay [2] and in assay [3] was “inactive” in each case.
For the molecule `COc1ccc(CNC(=O)/C=C/c2ccc3[nH]cc(CCN(C)C)c3c2)cc1`, the Potency entry in assay [1], in assay [2] and in assay [3] was “inactive” in each case.
Take `O=C1CC[C@@]2(O)C3Cc4ccc(O)c5c4C2(CCN3CC2CC2)[C@H]1O5` (some centres undefined): the Potency entry in assay [1], in assay [2] and in assay [3] was “inactive” throughout.
Take `C[N+]1(C)CCOC(O)(c2ccc(-c3ccc(C4(O)C[N+](C)(C)CCO4)cc3)cc2)C1` (centres undefined): the Potency entry in assay [1], in assay [2] and in assay [3] was “inactive” each time.
On to `COC(=O)N1CCN(C(=O)Cc2ccc(Cl)c(Cl)c2)C(CN2CCCC2)C1` (centres undefined), for which the Potency result in assay [1], in assay [2] and in assay [3] was “inactive” throughout.
Turning to `CC(Cc1ccc(OCC(=O)O)cc1)NCC(O)c1cccc(Cl)c1` (centres undefined), the Potency result in assay [1], in assay [2] and in assay [3] was “inactive” in each case.
On to `CCS(=O)(=O)Nc1cccc(C(=C2CCCCC2)c2cnc[nH]2)c1`, for which the Potency entry in assay [1], in assay [2] and in assay [3] was “inactive” throughout.
In the case of `C[C@H](N)CN1CCc2ccc(Br)cc21`, the Potency entry in assay [1], in assay [2] and in assay [3] was “inactive” throughout.
Regarding `NC(=O)c1ccc(OCC(O)CN2CC=C(c3ccc(F)cc3)CC2)cc1` (centres undefined), the Potency entry in assay [1], in assay [2] and in assay [3] was “inactive” each time.
As for `OC1CCCCC1N1CCC(c2ccccc2)CC1` (centres undefined), the Potency entry in assay [1], in assay [2] and in assay [3] was “inactive” throughout.
As to `CN(C(=O)Cc1ccc(Cl)c(Cl)c1)C(CN1CCCC1)c1cccc(OCC(=O)O)c1` (centres undefined), the Potency result in assay [1], in assay [2] and in assay [3] was “inactive” each time.
`CC(N)Cc1c[nH]c2ccc(OCc3cccs3)cc12` (centres undefined): the Potency result in assay [1], in assay [2] and in assay [3] was “inactive” each time.
As for `C=CCN1C[C@@H](C)N([C@H](c2ccc(C(=O)N(CC)CC)cc2)c2cccc(OC)c2)C[C@@H]1C`, the Potency entry in assay [1], in assay [2] and in assay [3] was “inactive” in each case.
Consider `NCC(CP(=O)(O)O)c1ccc(Cl)cc1` (centres undefined), for which the Potency result in assay [1], in assay [2] and in assay [3] was “inactive” throughout.
As for `O=c1ccc2[nH]cc(C3=CCNCC3)c2[nH]1`, the Potency entry in assay [1], in assay [2] and in assay [3] was “inactive” each time.
With `NNC(=O)c1ccc(O)cc1`, the Potency entry in assay [1], in assay [2] and in assay [3] was “inactive” throughout.
Regarding `C[C@H](N)Cc1cccc(C(F)(F)F)c1`, the Potency entry in assay [1], in assay [2] and in assay [3] was “inactive” in each case.
Take `NC(Cc1cc(O)c(O)cc1O)C(=O)O` (centres undefined): in assay [1], the Potency was 3.98 µM (active). In addition, the Potency result in assay [2] and in assay [3] was “inactive” in each case.
Consider `C[N+](C)(C)CC#CCOC(=O)Nc1cccc(Cl)c1`, for which the Potency result in assay [1], in assay [2] and in assay [3] was “inactive” in each case.
Take `CCCN(CCC)C1Cc2cc(OC)c(OC)cc2C1`: the Potency result in assay [1], in assay [2] and in assay [3] was “inactive” throughout.
Take `CC(C)(O)[C@@H]1C2OC(=O)[C@@H]1[C@]1(O)C[C@H]3O[C@]34C(=O)O[C@H]2[C@]14C` (tested in a mixture with another compound): the Potency result in assay [1], in assay [2] and in assay [3] was “inactive” throughout.
`NC(=O)COc1c(F)cc(SCCNS(=O)(=O)c2ccccc2)cc1F`: the Potency entry in assay [1], in assay [2] and in assay [3] was “inactive” throughout.
Turning to `C[C@@H]1O[C@@H](O[C@H]2C[C@@H](O)[C@]3(CO)[C@@H]4C(CC[C@]3(O)C2)[C@@]2(O)CC[C@H]([C@@H]3COC(=O)C3)[C@@]2(C)C[C@H]4O)[C@H](O)[C@H](O)[C@H]1O` (some centres undefined), the Potency entry in assay [1], in assay [2] and in assay [3] was “inactive” each time.
With `CCOC(=O)c1ncn2c1[C@@H]1CCCN1C(=O)c1cc(OC)ccc1-2`, the Potency entry in assay [1], in assay [2] and in assay [3] was “inactive” each time.
`CC(=O)NBr`: the Potency result in assay [1], in assay [2] and in assay [3] was “inactive” throughout.
As for `NCCc1c[nH]c2ccc(C(N)=O)cc12`, the Potency result in assay [1], in assay [2] and in assay [3] was “inactive” in each case.
Turning to `C[N+]1(C)CCc2cc3c(cc2[C@H]1[C@@H]1OC(=O)c2c1ccc1c2OCO1)OCO3`, the Potency entry in assay [1], in assay [2] and in assay [3] was “inactive” throughout.
Turning to `NC(C(=O)O)c1cc(=O)[nH]o1` (centres undefined), the Potency result in assay [1], in assay [2] and in assay [3] was “inactive” in each case.
For the molecule `C[N+]1(C)C2CCC1CC(OC(=O)c1c[nH]c3ccccc13)C2` (centres undefined), the Potency entry in assay [1], in assay [2] and in assay [3] was “inactive” throughout.
For `O=C1C=CC(=O)C=C1`, the Potency result in assay [1], in assay [2] and in assay [3] was “inactive” each time.
Regarding `O=S1(=O)N(CCN2CC=C(c3c[nH]c4cc(F)ccc34)CC2)c2cccc3c2N1CCC3`, the Potency result in assay [1], in assay [2] and in assay [3] was “inactive” in each case.
Consider `Cc1[nH]c2ccc(O)cc2c1CCN`, for which the Potency entry in assay [1], in assay [2] and in assay [3] was “inactive” each time.
Regarding `CN1CCc2cccc(Cl)c2CC1`, the Potency result in assay [1], in assay [2] and in assay [3] was “inactive” in each case.
